This is a sample that favours compounds with a hit; in the whole collection about 11% have one here.
NS1 inh = blocks influenza NS1 protein function. 0.4% of 270,000 active. Potency, µM (titrated, usually from 46.1 µM); calls by dose curve; note: actives are rising curves; nearly all actives have a fitted effect of over 50% in size
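A cell-based growth assay was used: compounds that relieve NS1-induced slow growth of budding yeast raise OD600. Assay medium was yeast nitrogen base with ammonium sulphate and -URA supplement, pH 6.0, with 2% galactose.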
Pf growth 96h = inhibits malaria parasite growth, 96 h; P. falciparum luciferase reporter growth, 96 h; Potency, µM (top dose mostly 28.7 µM), actives largely listed as inhibitors; 6.9% of 320,000 active; AID 504834
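96 h incubation, 37 C, 5% CO2, of luciferase-reporter P. falciparum-infected RBCs (2% hematocrit, 0.05% parasitemia final) with test compounds; endpoint luminescence.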
HCV inh = blocks hepatitis C virus; AID 651820; Huh7.5.1 HCVcc-Cre infection, luciferase reporter, 44 h; 3.4% of 340,000 active; Potency, µM (series often up to 41.8 µM), most hits filed as inhibitors
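HCVcc-Cre virus at an moi near 0.5 was added right after compound to cells cultured 4 h from seeding (1,000 cells/well). Luciferase activity was determined 44 h later, 15 min after substrate addition at RT.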
Vaccinia Venus = vaccinia inhibition (Venus reporter) | Vaccinia virus Venus reporter expression, fluorescence | AID 720580 | 0.46% of 330,000 active | Potency, µM (titrated, usually from 36.5 µM), usual class: inhibitors; calls by dose curve; tested in A549 cells; note: nearly all actives have a fitted effect of over 30% in size
Vaccinia mCherry = inhibitors of vaccinia virus infection (mCherry reporter signal); Vaccinia virus mCherry reporter infection, fluorescence; 0.63% of 310,000 active; Potency, µM (doses to about 36.5 µM), hits mostly inhibitors; AID 720579; calls by dose curve; tested in A549 cells; note: nearly all actives have a fitted effect of over 35% in size
Pf growth 48h = P. falciparum growth inhibition at 48 hours (one generation); P. falciparum luciferase growth in erythrocytes, 48 h; Potency, µM (series often up to 28.7 µM), usual class: inhibitors; 5.9% of 310,000 active
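A one-generation exposure of luciferase-tagged malaria parasites in RPMI 1640/Albumax erythrocyte culture, 37 C and 5% CO2. Inhibition is inferred from decreased luminescence after adding detection reagent.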
Hits are given with their value; – = inactive; ? = inconclusive; · = no result shown; [ ] = dose if it differs, or a comment. Unless noted, calls come from the whole dose curve; as a rule, active = well fitted inhibition curve with a large enough effect; inconclusive = small, poorly fitted or top-dose-only effect, or another doubt; inactive = no such curve, though single readings can be large or run the other way.

SMILES	NS1 inh	Pf growth 96h	HCV inh	Vaccinia Venus	Vaccinia mCherry	Pf growth 48h
Cc1nc(-c2ccc(NC(=O)C(C)(C)C)cc2)c(-c2ccccc2)o1	–	4.1µM	?	–	–	·
Cn1c(C(=O)NCc2ccccc2)cc2oc3ccccc3c21	–	·	?	–	5µM	–
O=C(NCCc1ccccc1)C1CC(=O)N(C2CCCCC2)C1 (configuration not stated)	–	5.9µM	–	·	·	–
C#CCOCCOCCOCCNc1nc(N2CCOCC2)nc(N2CCN(C(=O)[C@H]([C@@H](C)CC)n3cc([C@@H](N)CC(C)C)nn3)CC2)n1	–	6.6µM	–	–	–	?
Cc1ccc(N=Cc2c(O)c3ccccc3oc2=O)c(C)c1	–	–	–	·	·	–
COc1cc(C(=O)O/N=C(\N)Cc2ccc([N+](=O)[O-])cc2)cc(OC)c1OC	–	?	?	?	?	?
CCC(=O)Nc1ccc2oc(-c3ccccc3Br)nc2c1	–	–	?	–	·	–
O=c1c2c(-c3cccs3)csc2ncn1-c1ccccc1	–[9.22 µM]	12µM	?	–	·	–
CC1=CC(=O)[C@@H](O)[C@@H](c2ccccc2Br)N1C	·	·	–[8.37 µM]	–	–	·
Cc1cc(=O)c(C(=O)Nc2cccc(C(=O)NC3CC3)c2)nn1-c1ccccc1Cl	·	7.4µM	?	·	·	?
CCOc1ccc(N(CC(=O)NCCc2ccccc2)C(=O)CCC(=O)Nc2cc(C)ccn2)cc1	–	–	–	–	–	4.65µM
CCOCCCNc1nc(C(F)(F)F)nc2c1nnn2Cc1ccccc1Cl	–	–	11µM	·	·	–[0.00184 µM]
Cn1nc(C(F)(F)F)c(C(=O)Nc2ccc(F)cc2F)c1Sc1cccc(C(F)(F)F)c1	–	8.28µM	–	·	·	9.28µM
C/C(=N/NC(=O)CSc1nc2ccccc2s1)c1ccncc1	–	–	–	–	–	–
NC(=O)c1ccc[n+](CC(=O)c2ccccc2)c1	–	–	0.562µM	–	?	–
CCc1ccccc1S(=O)(=O)Cc1ccc(C(=O)N2CCN(c3ccccn3)CC2)o1	–	9.3µM	?	–	–	·
Cc1cccc(CN(CC(=O)N/N=C/c2ccco2)S(=O)(=O)c2ccc(Cl)cc2)c1	–	–	–	–	·	·
Cc1cc(C(=O)CSc2nc3ccccc3[nH]2)c(C)n1C	–	–	–	·	·	–
CC12CCC3C(CCC4(O)CC(O)CCC34C=NO)C1(O)CCC2C1=COC(=O)C1 (configuration not stated)	·	·	2µM	0.4µM	32µM	·
Cc1nc(=O)c(-c2ccccc2)c(C)n1-c1ccccc1C(=O)O	–[9.22 µM]	·	–	·	·	–
COc1cccc(OCc2cc(C3Nc4ccccc4C(=O)N3Cc3ccccc3)ccc2OC)c1 (configuration not stated)	·	·	·	–	–	·
N#Cc1ccc(-c2csc(NC(=O)C3CC3)n2)cc1	–	–	–	–	–	·
CCN(CC)CCCNC(=O)c1cn(CC)c2ccc(S(=O)(=O)N3CCc4ccccc4C3)cc2c1=O	·	?	?	–	–	–
Cc1cccc(-n2ncc3c(NCCCN4CCCC4=O)ncnc32)c1	–	–	–	·	·	–
Cc1nnc(SC(C)C(=O)NC2CCCc3ccccc32)n1-c1ccccc1 (configuration not stated)	–	?	–	–	–	–
SMILES	NS1 inh	Pf growth 96h	HCV inh	Vaccinia Venus	Vaccinia mCherry	Pf growth 48h
COC(=O)CCC(=O)OC1(C)C(=O)C=C2C=C(C3CC3)N(Cc3ccc(OC)cc3)C=C2C1=O (configuration not stated)	–	?	3.5µM	–	–	?
O=C(CSc1n[nH]c(-c2cccs2)n1)N1CCN(S(=O)(=O)c2ccc3ccccc3c2)CC1	–	5.9µM	?	?	–	·
CCCc1cc(=O)oc2cc(OCC(=O)NCCc3c[nH]c4ccccc34)ccc12	–	–	4.5µM	?	?	–
CCOC(=O)[C@H]1[C@H]2COc3ccc(Br)cc3[C@@H]2N2C(=O)N(c3ccc(F)cc3)C(=O)[C@@]12C	·	·	?	–	–	·
CSc1c(C#N)c(N)nc2sc(C(=O)c3ccc(Cl)c(Cl)c3)c(N)c12	–	?	?	–[7.34 µM]	?	?
O=S(=O)(c1ccc(NC(=S)N/N=C/c2c3ccccc3cc3ccccc23)cc1)N1CCOCC1	–	?	2.82µM	?	–	3.29µM
CCN(CC)C(=O)C1=C(C)Nc2nc3ccccc3n2C1c1ccccc1F (configuration not stated)	·	·	·	–	–	·
CC(=O)NC1(C(F)(F)F)C(=O)Nc2c1c(=O)[nH]c(=O)n2CC(C)C (configuration not stated)	–	?	–	·	·	–
CC1CCCN(C(=O)c2ccc3c(c2)OCCO3)C1 (configuration not stated)	·	?	–	·	·	?
C#CCN(C[C@@H]1[C@@H](OC(=O)NCCCCCC)[C@@H](OC(=O)NCCCCCC)Cn2c(=O)ccc(=O)n21)S(=O)(=O)c1ccc(C)cc1	·	·	·	5.6µM	?	·
Cc1ccc(C)c(N2C(=O)CC(Cc3ccccc3)C2=O)c1 (configuration not stated)	–	15µM	–	–	–	–
CCOC(=O)c1ccc(NC(=O)c2c(O)c3ccccc3n(C)c2=O)cc1	–	–	·	·	·	–
N#C/C(=C\c1ccc([N+](=O)[O-])o1)c1nc2ccccc2[nH]1	–	–	?	·	·	–
CC12CCC(=O)N1C(C(=O)N1CCN(S(=O)(=O)c3cccc(C(F)(F)F)c3)CC1)CS2 (configuration not stated)	·	–	–	–	–	–
CCN(CC)c1ccc(NC(=O)c2ccc3c(c2)OCO3)c(C)c1	–	–	11.2µM	–	?	–
Cc1ccc(N(Cc2ccccc2)C(=O)c2ccc(Cl)c(S(=O)(=O)N3CCOCC3)c2)cc1	·	9.3µM	?	–	–	13µM
COc1ccc(S(=O)(=O)N2CCN(c3cc(-c4ccccc4)nc4ncnn34)CC2)cc1	–	–	10µM	·	·	–
CCOc1ccccc1NC(=O)C(NCC1(N2CCCCC2)CCCCC1)c1ccccc1 (configuration not stated)	–	3.7µM	?	·	·	?
O=C(O)c1cnn2c1NC(c1cccs1)CC2C(F)(F)F (configuration not stated)	–	–	–	–	·	–
COc1ccc(NC(=O)CC(Cc2ccccc2)C(=O)O)cc1 (configuration not stated)	–	–	–	·	·	–
COc1cc(S(=O)(=O)n2nnc3ccccc32)c(OC)cc1Cl	–	9.3µM	–	–	–	–
COc1cc(/C=C2/C(=O)NN(c3ccc(Cl)cc3)C2=O)ccc1OC(=O)c1ccco1	–	?	–	–	–	–
COc1cc(C(=O)N2CCN(Cc3ccccn3)CC2)cc(OC)c1OC	–	–	–	·	·	–
C#CCOCCOCCOCCNc1nc(N2CCN(C(=O)[C@H]([C@@H](C)CC)n3cc([C@@H](N)Cc4ccc(O)cc4)nn3)CC2)nc(N2CCN(C(=O)[C@H]([C@@H](C)CC)n3cc([C@@H](N)CC(C)C)nn3)CC2)n1	–	1.5µM	–	–	–	1.9µM
CCOc1ccc(-c2cnc(NCc3cccc4ccccc34)n2CCOC)cc1	–	–	10µM	?	?	?

Screens as filed in PubChem BioAssay.
